Measured values taken from PubChem BioAssay (NCI).
This is part of a sample that, as a whole, favours compounds with a hit. Of some 83,000 tested, about 20% had one in any assay.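 96-well plates, one dose, 48 hours. Percent growth reported; active if below 10.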 Values without a mark were called inactive.

These molecules were tested on M14 melanoma (assay: NCI-60 one-dose screen, 48 h (100 = growth as untreated, 0 = no growth, -100 = all killed)). Details: 10 µM unless noted.

Compound	growth
C[C@H](c1nc2ccc(C#N)cc2[nH]1)[C@H]1CC[C@H]2[C@@H]3CCC4=CC(=O)CC[C@]4(C)[C@H]3CC[C@]12C	70.1%
O=c1cc(C(F)(F)F)c2cc(-c3cc4ccccc4c(=O)o3)c(O)cc2o1	68%
Nc1ccc(-c2ccncc2)cc1NC(=O)N1CCCC1	94.2%
COc1cccc(-c2cn3nc(-c4cn(C)c5ccccc45)sc3n2)c1	84.3%
CC(C)(C)c1ccc(S(=O)(=O)Oc2ccc(-c3sc4cc(OS(=O)(=O)c5ccc(C(C)(C)C)cc5)ccc4c3C(=O)c3ccc(OCCN4CCCCC4)cc3)cc2)cc1	99.2%
CCN(CC)CCn1c2ccc(OC)cc2c2sc3cc(O)ccc3c(=O)c21	31.2%
C=C1C(=O)O[C@H]2[C@H]1CC/C(COC(=O)NCc1ccc(Cn3c(=O)sn(-c4ccc(I)cc4)c3=O)cc1)=C\CC[C@@]1(C)O[C@@H]21	73.1%
O=C(Nc1nc(Cl)nc(Nc2ccc(N3CCOCC3=O)cc2)n1)c1ccc(Cl)s1	90.4%
COc1cc(OC)c2c(=O)c3c(CC=C(C)C)cc(OC)c(O)c3oc2c1	91%
O=S(=O)(Nc1cc(Sc2nc3ccccc3s2)c(O)c2ccccc12)c1ccc2ccccc2c1	109%
Nc1cccc(-c2ccc(COc3ccc(CC4SC(=O)NC4=O)cc3)cc2)c1 (configuration not stated)	36.5%
COc1ccc(-c2nc(SCC(=O)Nc3nc4ccc(C)cc4s3)[nH]c(=O)c2C#N)cc1OC	91.3%
